The record followed here is article PMC5540273 (PLoS ONE, 2017).

Test systems include CSF1R-autoinhibited; CSF1R; CSK; CSNK1A1L; CSNK1A1; CSNK1D; CSNK1E; CSNK1G1; CSNK1G2; CSNK1G3; CSNK2A1; CSNK2A2; DAPK1; DAPK2; DAPK3; DDR1.
What all share (details): concentration: 1 μM, replicates: in singlicate; n = 1
For a further assay, the system named is T1, CTK.
T1 construct: gene MATK

The subject of another assay is T2, DCAMKL1.
T2 construct: gene DCLK1

The next assay relates to T3, DCAMKL2.
T3 construct: gene DCLK2

The next assay deals with T4, DCAMKL3.
T4 construct: gene DCLK3
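Further: KINOMEscan kinase panel screen.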

`Cc1cccc(-c2nc(Nc3ccc4[nH]nnc4c3)c3ccccc3n2)n1` [GW867587]: the “%Inh” value with CSF1R-autoinhibited was 0%; in the assay with CSF1R, 0%; with CSK, 0%; in the assay with CSNK1A1L it was 0%; with CSNK1A1, 0%; in the assay on CSNK1D, 4%. Further, the “%Inh” value in the assay on CSNK1E came out at 0%; in the assay on CSNK1G1 it was 0%; with CSNK1G2 it was 0%; with CSNK1G3, 0%; in the assay with CSNK2A1, 80%; in the assay with CSNK2A2 it was 45%. Moreover, the “%Inh” value was determined as 10% with CTK; 0% in the assay on DAPK1; 0% in the assay with DAPK2; 0% with DAPK3; 0% in the assay with DCAMKL1; 0% with DCAMKL2. Besides, the “%Inh” value with DCAMKL3 and in the assay with DDR1 was 0% each time.

As to `CCC(CC)(CC)n1cnc2c(N)ncnc21` [SKF-97620], the “%Inh” value is recorded as 35% in the assay with CSF1R-autoinhibited; 0% with CSF1R; 0% in the assay on CSK; 1% in the assay with CSNK1A1L; 0% in the assay on CSNK1A1; 0% in the assay with CSNK1D. Further, the “%Inh” value is reported as 5% in the assay with CSNK1E; 4% in the assay with CSNK1G1; 0% in the assay on CSNK1G2; 0% in the assay with CSNK1G3; 0% with CSNK2A1; 0% with CSNK2A2. The “%Inh” value in the assay on CTK is listed as 0%; with DAPK1 it was 16%; in the assay on DAPK2 it was 9%; in the assay with DAPK3, 12%; with DCAMKL1, 0%; with DCAMKL2, 0%. The “%Inh” value in the assay with DCAMKL3 and in the assay on DDR1 was 0% each time.

Turning to `COc1ccc(NC(=O)Nc2ccc(C)c(-c3ccc(C(=O)Nc4ccncc4)cc3)c2)cc1` [GSK1398475], the “%Inh” value stood at 0% in the assay on CSF1R-autoinhibited; 93.7% in the assay with CSF1R; 0% in the assay with CSK; 3% with CSNK1A1L; 0% in the assay on CSNK1A1; 15% in the assay with CSNK1D. For the same compound, the “%Inh” value in the assay on CSNK1E turned out to be 36%; in the assay on CSNK1G1, 6%; in the assay with CSNK1G2, 6%; in the assay with CSNK1G3 it was 44%; with CSNK2A1 it was 0%; with CSNK2A2, 0%. Besides, the “%Inh” value is 0% with CTK; 5% in the assay on DAPK1; 0% in the assay with DAPK2; 3% in the assay with DAPK3; 10% in the assay on DCAMKL1; 0% in the assay with DCAMKL2. For the same compound, the “%Inh” value worked out at 9% in the assay on DCAMKL3 and 88% with DDR1.

For the compound `Nc1nc(-c2cccnc2)c(-c2ccnc3ccccc23)s1` [GW684083], the “%Inh” value in the assay with CSF1R-autoinhibited is 0%; in the assay on CSF1R it was 1%; with CSK it was 0%; with CSNK1A1L, 9%; in the assay on CSNK1A1, 1%; in the assay on CSNK1D, 65%. Also, the “%Inh” value in the assay with CSNK1E is 71%; with CSNK1G1, 10%; in the assay on CSNK1G2, 0%; in the assay with CSNK1G3, 13%; in the assay with CSNK2A1 it was 2%; in the assay with CSNK2A2, 1%. The “%Inh” value in the assay with CTK is given as 0%; in the assay on DAPK1 it was 0%; in the assay on DAPK2, 0%; in the assay with DAPK3, 0%; in the assay with DCAMKL1, 18%; in the assay on DCAMKL2, 4%. Also, the “%Inh” value in the assay on DCAMKL3 is on record as 14%; in the assay with DDR1 it was 0%.

For the compound `CC(C)(C)c1ccc(-n2cnc3c(N)ncnc32)cc1` [SKF-97263], the “%Inh” value in the assay on CSF1R-autoinhibited is 0%; in the assay with CSF1R it was 58%; with CSK, 0%; in the assay on CSNK1A1L it was 17%; in the assay on CSNK1A1, 40%; with CSNK1D it was 3%. Moreover, the “%Inh” value came out at 18% in the assay with CSNK1E; 6% with CSNK1G1; 13% in the assay with CSNK1G2; 25% in the assay on CSNK1G3; 18% with CSNK2A1; 0% in the assay with CSNK2A2. The “%Inh” value amounted to 0% in the assay on CTK; 0% in the assay on DAPK1; 0% in the assay with DAPK2; 0% with DAPK3; 0% in the assay with DCAMKL1; 12% with DCAMKL2. Also, the “%Inh” value with DCAMKL3 is on record as 0%; in the assay on DDR1 it was 27%.

For `Cl.c1ccc(Cn2ncc3cc(Nc4ncnc5ccccc45)ccc32)cc1` [GW273749], the “%Inh” value in the assay on CSF1R-autoinhibited was 0%; in the assay with CSF1R, 22%; in the assay on CSK it was 38%; in the assay with CSNK1A1L, 12%; in the assay on CSNK1A1 it was 0%; with CSNK1D it was 15%. Moreover, the “%Inh” value stood at 42% in the assay with CSNK1E; 12% in the assay on CSNK1G1; 0% with CSNK1G2; 30% with CSNK1G3; 4% in the assay on CSNK2A1; 13% in the assay with CSNK2A2. The “%Inh” value was determined as 0% with CTK; 5% in the assay on DAPK1; 0% in the assay with DAPK2; 4% in the assay with DAPK3; 9% in the assay on DCAMKL1; 0% with DCAMKL2. Moreover, the “%Inh” value is 0% in the assay on DCAMKL3 and 3% in the assay on DDR1.

On to `CCCc1ccc(S(=O)(=O)NC2CCN(c3ccnc(Nc4ccc(OC)cc4)n3)C2)cc1` (centres unmarked) [GSK1379737], for which the “%Inh” value was 23% in the assay with CSF1R-autoinhibited; 10% in the assay on CSF1R; 0% in the assay with CSK; 7% with CSNK1A1L; 0% in the assay with CSNK1A1; 14% with CSNK1D. Also, the “%Inh” value is recorded as 19% in the assay with CSNK1E; 0% with CSNK1G1; 0% in the assay with CSNK1G2; 21% in the assay with CSNK1G3; 0% in the assay with CSNK2A1; 0% in the assay on CSNK2A2. Moreover, the “%Inh” value with CTK stood at 0%; in the assay on DAPK1, 0%; in the assay with DAPK2 it was 0%; in the assay with DAPK3 it was 14%; with DCAMKL1 it was 7%; in the assay with DCAMKL2, 0%. For the same compound, the “%Inh” value with DCAMKL3 came to 0%; in the assay with DDR1, 15%.

In the case of `Fc1cccc(COc2ccc(Nc3ncnc4sc(-c5ccc[nH]5)cc34)cc2Cl)c1` [GW707818], the “%Inh” value came out at 28% with CSF1R-autoinhibited; 17% with CSF1R; 13% in the assay with CSK; 0% in the assay on CSNK1A1L; 0% with CSNK1A1; 9% with CSNK1D. Moreover, the “%Inh” value in the assay with CSNK1E is reported as 8%; in the assay with CSNK1G1, 0%; with CSNK1G2, 3%; with CSNK1G3, 31%; in the assay on CSNK2A1, 0%; in the assay on CSNK2A2, 0%. For the same compound, the “%Inh” value in the assay with CTK worked out at 0%; in the assay on DAPK1, 28%; in the assay on DAPK2, 0%; with DAPK3, 22%; in the assay on DCAMKL1, 28%; in the assay with DCAMKL2, 0%. The “%Inh” value in the assay with DCAMKL3 is reported as 30%; in the assay with DDR1, 4%.

In the case of `Cl.c1ccc(Cn2ccc3cc(Nc4ncnc5ccccc45)ccc32)cc1` [GW275568], the “%Inh” value came to 0% in the assay with CSF1R-autoinhibited; 55% in the assay with CSF1R; 20% with CSK; 0% with CSNK1A1L; 0% in the assay on CSNK1A1; 26% in the assay on CSNK1D. Besides, the “%Inh” value in the assay with CSNK1E is on record as 55%; in the assay with CSNK1G1, 15%; with CSNK1G2, 0%; with CSNK1G3, 22%; with CSNK2A1, 4%; in the assay on CSNK2A2 it was 19%. Also, the “%Inh” value with CTK is on record as 0%; with DAPK1, 21%; in the assay on DAPK2 it was 7%; with DAPK3, 30%; with DCAMKL1, 22%; in the assay on DCAMKL2, 10%. Further, the “%Inh” value in the assay with DCAMKL3 stood at 2%; with DDR1 it was 8%.

Consider `CS(=O)(=O)CCNCc1nc(-c2ccc3ncnc(Nc4ccc(OCc5cccc(F)c5)c(Cl)c4)c3c2)cs1.Cl` [GW583340], for which the “%Inh” value is recorded as 0% with CSF1R-autoinhibited; 8% with CSF1R; 12% with CSK; 0% in the assay with CSNK1A1L; 0% in the assay with CSNK1A1; 4% in the assay on CSNK1D. The “%Inh” value in the assay on CSNK1E worked out at 45%; with CSNK1G1, 17%; with CSNK1G2, 0%; with CSNK1G3, 24%; in the assay on CSNK2A1, 2%; with CSNK2A2 it was 17%. For the same compound, the “%Inh” value with CTK is reported as 0%; with DAPK1, 25%; in the assay on DAPK2, 0%; in the assay with DAPK3 it was 6%; with DCAMKL1, 16%; in the assay on DCAMKL2 it was 0%. In addition, the “%Inh” value in the assay with DCAMKL3 is recorded as 0%; with DDR1 it was 4%.
